Reference: PubChem BioAssay
For part of these data: Results with a measured potency or affinity are listed apart. Calls of active or inactive are those of the source. Unless noted, the rule behind the calls is not given here.

Legend:
[1] = antimalarial activity against Dd2 strain (AID 2302;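 active = growth inhibition above 50% at the single 2 µM test dose, taken to imply half-maximal potency below 2 µM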;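 note: 0% = DMSO untreated growth and 100% = chloroquine plus artemisinin killed control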); conditions: P. falciparum Dd2 in RBCs, LDH growth readout, 72 h; at 2 µM; active compounds read high
[2] = human hepatoma cell viability loss – ATP luminescence, cytotoxicity control for P. falciparum antimalarial project, primary screen (AID 2303;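 active = inhibition above 50%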;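 note: 0% = DMSO wells and 100% = digitonin-killed cells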); conditions: HepG2 viability, 24-48 h, at 10 µM, active compounds read high
[3] = target: L-lactate dehydrogenase (Plasmodium falciparum (isolate CDC / Honduras)) (UniProt Q27743); test: PfLDH activity inhibition – cell lysate, 3D7 strain, counter-screen for P. falciparum growth inhibition project (AID 2304);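 note: 0% = vehicle and 100% = reference inhibitor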; conditions: P. falciparum 3D7 crude extract, LDH APAD/NBT absorbance; at 2 µM; active compounds read high
[4] = inhibition of 3D7 malaria parasite growth – strain 3D7 (AID 2306);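 note: 0% = DMSO wells and 100% = chloroquine plus artemisinin control wells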; conditions: P. falciparum 3D7 erythrocytic growth, LDH absorbance, 72 h; at 2 µM; active compounds read high
[5] = target: Calcium-dependent protein kinase 1 (Plasmodium falciparum (isolate 3D7)) (UniProt P62344); test: PfCDPK1 kinase inhibitors, biochemical, TCAMS library (AID 1159585; cut-off not given, nearly all actives have IC50 up to about 0.98 µM;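 note: inhibitors leave more ATP so luminescence rises with inhibition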); conditions: recombinant PfCDPK1, Kinase-Glo ATP depletion luminescence
[6] = target: Plasmodium falciparum protein kinase 6 (PK6, PF3D7_1337100) (UniProt Q8IDW1); test: PfPK6 kinase inhibitors, biochemical, TCAMS library (AID 1159586); conditions: recombinant PfPK6, Kinase-Glo ATP depletion luminescence
[7] = target: Protein kinase 7 (PK7), Plasmodium falciparum 3D7 (PF3D7_0213400) (UniProt Q7YTF7); test: inhibition of Plasmodium PK7 catalytic activity – biochemical, TCAMS antimalarial set, Kinase-Glo luminescence (AID 1159587); conditions: recombinant PfPK7, Kinase-Glo ATP depletion luminescence
[8] = target: Calcium-dependent protein kinase 4 (Plasmodium falciparum (isolate 3D7)) (UniProt Q8IBS5); test: PfCDPK4 kinase inhibitors, biochemical, TCAMS library (AID 1159588; cut-off not given, nearly all actives have IC50 up to about 0.91 µM); conditions: recombinant PfCDPK4, Kinase-Glo ATP depletion luminescence
Calcium-dependent protein kinase 4 (Plasmodium falciparum (isolate 3D7)), sequence (Q8IBS5 whole entry, looked up): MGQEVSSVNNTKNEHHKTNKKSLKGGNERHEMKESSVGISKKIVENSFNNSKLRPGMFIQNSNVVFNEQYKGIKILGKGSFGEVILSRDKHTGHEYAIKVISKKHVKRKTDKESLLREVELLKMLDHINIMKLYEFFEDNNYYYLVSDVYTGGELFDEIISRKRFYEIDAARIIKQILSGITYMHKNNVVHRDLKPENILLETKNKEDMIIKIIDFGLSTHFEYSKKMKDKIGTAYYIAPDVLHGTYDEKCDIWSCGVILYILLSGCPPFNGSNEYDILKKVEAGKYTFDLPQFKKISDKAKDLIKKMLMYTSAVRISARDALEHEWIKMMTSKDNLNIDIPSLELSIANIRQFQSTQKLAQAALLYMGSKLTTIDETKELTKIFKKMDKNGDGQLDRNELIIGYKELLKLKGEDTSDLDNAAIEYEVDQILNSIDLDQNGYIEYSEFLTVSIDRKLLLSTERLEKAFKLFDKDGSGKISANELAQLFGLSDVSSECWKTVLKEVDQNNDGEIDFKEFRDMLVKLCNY

L-lactate dehydrogenase (Plasmodium falciparum (isolate CDC / Honduras)), sequence (Q27743 whole entry, looked up): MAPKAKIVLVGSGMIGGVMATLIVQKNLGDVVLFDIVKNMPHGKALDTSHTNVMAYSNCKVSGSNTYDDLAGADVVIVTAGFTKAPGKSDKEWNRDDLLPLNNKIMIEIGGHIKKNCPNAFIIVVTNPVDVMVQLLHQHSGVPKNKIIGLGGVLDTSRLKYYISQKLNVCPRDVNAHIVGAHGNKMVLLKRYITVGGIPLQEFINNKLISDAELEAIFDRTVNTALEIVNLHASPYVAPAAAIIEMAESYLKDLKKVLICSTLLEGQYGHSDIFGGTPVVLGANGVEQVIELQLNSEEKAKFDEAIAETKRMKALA
Plasmodium falciparum protein kinase 6 (PK6, PF3D7_1337100), sequence (Q8IDW1 1-305): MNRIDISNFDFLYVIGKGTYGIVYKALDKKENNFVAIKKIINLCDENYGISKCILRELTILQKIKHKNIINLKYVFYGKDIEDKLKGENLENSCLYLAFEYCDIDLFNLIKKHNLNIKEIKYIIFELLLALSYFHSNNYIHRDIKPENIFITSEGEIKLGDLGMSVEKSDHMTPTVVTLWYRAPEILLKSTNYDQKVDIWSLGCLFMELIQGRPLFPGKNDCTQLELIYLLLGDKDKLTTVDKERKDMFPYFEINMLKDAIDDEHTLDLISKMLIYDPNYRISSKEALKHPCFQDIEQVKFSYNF
Calcium-dependent protein kinase 1 (Plasmodium falciparum (isolate 3D7)), sequence (P62344 whole entry, looked up): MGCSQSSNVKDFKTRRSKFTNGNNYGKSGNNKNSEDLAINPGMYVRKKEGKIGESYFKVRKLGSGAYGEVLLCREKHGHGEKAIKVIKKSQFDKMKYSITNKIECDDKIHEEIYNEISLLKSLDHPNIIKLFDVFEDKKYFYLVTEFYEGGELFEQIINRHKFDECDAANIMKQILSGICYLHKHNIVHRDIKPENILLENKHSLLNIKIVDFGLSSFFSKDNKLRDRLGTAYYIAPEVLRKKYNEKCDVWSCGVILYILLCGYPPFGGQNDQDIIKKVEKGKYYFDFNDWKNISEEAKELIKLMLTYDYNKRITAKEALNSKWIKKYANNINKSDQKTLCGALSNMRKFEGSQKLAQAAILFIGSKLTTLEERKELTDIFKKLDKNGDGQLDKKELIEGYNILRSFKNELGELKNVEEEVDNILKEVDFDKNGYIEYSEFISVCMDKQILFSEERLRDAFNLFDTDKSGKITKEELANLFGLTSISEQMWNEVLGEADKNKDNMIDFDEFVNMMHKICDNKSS
Protein kinase 7 (PK7), Plasmodium falciparum 3D7 (PF3D7_0213400), sequence (Q7YTF7 1-343): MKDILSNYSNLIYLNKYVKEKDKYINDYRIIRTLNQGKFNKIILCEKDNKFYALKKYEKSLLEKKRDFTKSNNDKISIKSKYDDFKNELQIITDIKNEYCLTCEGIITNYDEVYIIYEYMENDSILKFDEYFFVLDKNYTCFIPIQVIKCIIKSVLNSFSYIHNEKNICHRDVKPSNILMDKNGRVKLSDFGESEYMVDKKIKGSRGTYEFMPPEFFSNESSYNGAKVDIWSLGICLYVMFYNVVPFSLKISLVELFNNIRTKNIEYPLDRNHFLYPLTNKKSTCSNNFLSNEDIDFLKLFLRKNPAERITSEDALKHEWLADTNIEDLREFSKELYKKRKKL

CN(Cc1cc(C(F)(F)F)cc(C(F)(F)F)c1)C(=O)[C@H]1CNC[C@@H]1c1ccc(F)cc1
inactive: growth inhibition [1] 4% | inhibition [2] 1% | inhibition [3] -5% | outcome [5] | outcome [6] | outcome [7] | outcome [8]
active: growth inhibition [4] 92%

CN1CCOc2ccc(Nc3nnc(-c4cccc(-c5cccnc5)c4)o3)cc2C1
inactive: inhibition [2] -4% | inhibition [3] -1% | outcome [5] | outcome [6] | outcome [7] | outcome [8]
active: growth inhibition [1] 100% | growth inhibition [4] 100%

NC1CCN(CCNCc2cccc(-c3ccc(-c4nc5ccc(C(F)(F)F)cc5[nH]4)cc3)c2)C1 (configuration not stated)
inactive: inhibition [2] 19% | inhibition [3] 1% | outcome [5] | outcome [6] | outcome [7] | outcome [8]
active: growth inhibition [1] 75% | growth inhibition [4] 98%

Cc1cccc(CCNC(=O)c2cc(Br)cc(N3CCN(c4ccncc4)CC3)c2)c1
inactive: inhibition [2] 48% | inhibition [3] 0% | outcome [5] | outcome [6] | outcome [7] | outcome [8]
active: growth inhibition [1] 53% | growth inhibition [4] 96%

O=C(NCCN1CCCC1)c1cccc(-c2ccc(-c3nc4ccc(C(F)(F)F)cc4[nH]3)cc2)c1
inactive: inhibition [2] 34% | inhibition [3] -3% | outcome [5] | outcome [6] | outcome [7] | outcome [8]
active: growth inhibition [1] 99% | growth inhibition [4] 101%

CCOC(=O)c1c(NC(NC(=O)c2ccc(C(C)(C)C)cc2)C(Cl)(Cl)Cl)sc2c1CCCC2 (configuration not stated)
active: growth inhibition [1] 94% | growth inhibition [4] 98%
inactive: inhibition [2] 1% | inhibition [3] -3% | outcome [5] | outcome [6] | outcome [7] | outcome [8]

COc1ccc(C2N=C(N)N=C(N)N2OCc2ccccc2)cc1OC (configuration not stated)
inactive: growth inhibition [1] 2% | inhibition [2] 1% | inhibition [3] 0% | outcome [5] | outcome [6] | outcome [7] | outcome [8]
active: growth inhibition [4] 95%

Cc1cc(NC(=O)c2ccsc2)ccc1OC1CCN(Cc2ccc(F)cc2)CC1
active: growth inhibition [4] 83%
inactive: growth inhibition [1] 47% | inhibition [2] 9% | inhibition [3] -2% | outcome [5] | outcome [6] | outcome [7] | outcome [8]

Cc1cccc(Nc2nc3nonc3nc2Nc2cccc(Cl)c2Cl)c1C
inactive: inhibition [3] 2% | outcome [5] | outcome [6] | outcome [7] | outcome [8]
active: growth inhibition [1] 95% | inhibition [2] 88% | growth inhibition [4] 91%

CCn1ccc2c(N3CCCCS3(=O)=O)cc(C(=O)N[C@@H](Cc3ccccc3)[C@H](O)CNC(C)(C)c3cccc(C(F)(F)F)c3)cc21
inactive: inhibition [2] 6% | inhibition [3] -4% | outcome [5] | outcome [6] | outcome [7] | outcome [8]
active: growth inhibition [1] 98% | growth inhibition [4] 97%

O=C(Nc1nc(-c2ccccn2)cs1)c1ccc(S(=O)(=O)N2CCc3ccccc32)cc1
active: growth inhibition [4] 89%
inactive: growth inhibition [1] 15% | inhibition [2] 47% | inhibition [3] 2% | outcome [5] | outcome [6] | outcome [7] | outcome [8]

O=C(NCC1CC1)C1CCN(C(c2ccccc2)c2nc3ccccc3s2)CC1 (configuration not stated)
active: growth inhibition [4] 92%
inactive: growth inhibition [1] 49% | inhibition [2] -3% | inhibition [3] 8% | outcome [5] | outcome [6] | outcome [7] | outcome [8]

CC(C)c1ccc(NC(=O)c2cccc(CN3CCCN(Cc4cccc(O)c4)CC3)c2)cc1
inactive: growth inhibition [1] 33% | inhibition [2] 25% | inhibition [3] -2% | outcome [5] | outcome [6] | outcome [7] | outcome [8]
active: growth inhibition [4] 97%

CCOC(=O)N(C)/N=C/[C@H](CCc1ccccc1)NC(=O)[C@H](CC(C)C)NC(=O)c1cc2cccc(OC)c2o1
inactive: inhibition [2] 2% | inhibition [3] 1% | outcome [5] | outcome [6] | outcome [7] | outcome [8]
active: growth inhibition [1] 70% | growth inhibition [4] 86%

N#Cc1cccc(C(=O)N2CCOC(CCN3CCC(c4ccccc4)CC3)(c3ccc(Cl)c(Cl)c3)C2)c1 (configuration not stated)
inactive: growth inhibition [1] 49% | inhibition [3] 0% | outcome [5] | outcome [6] | outcome [7] | outcome [8]
active: inhibition [2] 51% | growth inhibition [4] 87%

CCNc1cc(C(=O)N[C@@H](Cc2ccccc2)[C@H](O)CNC(CC)c2cccc(Cl)c2)cc(N2CCCCS2(=O)=O)c1 (some centres not stated)
active: growth inhibition [1] 98% | growth inhibition [4] 100%
inactive: inhibition [2] 12% | inhibition [3] -2% | outcome [5] | outcome [6] | outcome [7] | outcome [8]

COc1ccc2nccc([C@@H](O)CN3CCC(NCc4cnc5c(c4)NC(=O)CS5)CC3)c2c1
active: growth inhibition [4] 87%
inactive: growth inhibition [1] 29% | inhibition [2] -15% | inhibition [3] 0% | outcome [5] | outcome [6] | outcome [7] | outcome [8]

CCOC(=O)c1ccc(N2CCCCC2)c(NC(=O)C(Cl)(Cl)Cl)c1
active: growth inhibition [1] 97% | growth inhibition [4] 96%
inactive: inhibition [2] 11% | inhibition [3] 1% | outcome [5] | outcome [6] | outcome [7] | outcome [8]

CC(C)CCNCC(O)Cn1c2ccc(Cl)cc2c2cc(Cl)ccc21 (configuration not stated)
active: growth inhibition [1] 99% | growth inhibition [4] 99%
inactive: inhibition [2] 36% | inhibition [3] 3% | outcome [5] | outcome [6] | outcome [7] | outcome [8]

CO/C(=C\C=C\c1cc2cc(Cl)c(Cl)cc2[nH]1)C(=O)NCCCN1CCCC[C@@H]1C
inactive: inhibition [2] 33% | inhibition [3] 1% | outcome [5] | outcome [6] | outcome [7] | outcome [8]
active: growth inhibition [1] 83% | growth inhibition [4] 99%

Cc1sc(NC(=O)c2ccc([N+](=O)[O-])cc2Cl)c(C(N)=O)c1C
active: growth inhibition [4] 94%
inactive: growth inhibition [1] 2% | inhibition [2] 2% | inhibition [3] 1% | outcome [5] | outcome [6] | outcome [7] | outcome [8]

N=C(N)c1cc(Cl)cc(NC(=O)Nc2cc(Cl)cc(C(=N)N)c2)c1
active: growth inhibition [1] 92% | growth inhibition [4] 92%
inactive: inhibition [2] 4% | inhibition [3] -7% | outcome [5] | outcome [6] | outcome [7] | outcome [8]

Oc1ccccc1CNCc1ccc(-c2cnc(N3CCCC(c4ccccc4)C3)nc2)cc1 (configuration not stated)
inactive: inhibition [2] 6% | inhibition [3] -4% | outcome [5] | outcome [6] | outcome [7] | outcome [8]
active: growth inhibition [1] 84% | growth inhibition [4] 99%

CN1CCCC(CN2CCN(Cc3ccc(-c4ccc(-c5nc6ccccc6[nH]5)s4)cc3)CC2)C1 (configuration not stated)
active: growth inhibition [1] 100% | inhibition [2] 57% | growth inhibition [4] 100%
inactive: inhibition [3] -8% | outcome [5] | outcome [6] | outcome [7] | outcome [8]

COc1ccc2nccc([C@@H](O)CN3CCC(NCCOc4cc(F)cc(F)c4)CC3)c2c1
active: growth inhibition [1] 86% | growth inhibition [4] 101%
inactive: inhibition [2] 10% | inhibition [3] -3% | outcome [5] | outcome [6] | outcome [7] | outcome [8]

CCC[C@@H]([C@@H](CC1CCCCC1)C(=O)N[C@H](C(=O)Nc1nccs1)C(C)(C)SCCOCCOCC)N(O)C=O
active: growth inhibition [1] 97% | growth inhibition [4] 100%
inactive: inhibition [2] 40% | inhibition [3] -5% | outcome [5] | outcome [6] | outcome [7] | outcome [8]

CCN(CCCN1CCCCC1)c1cc(C)nc(Nc2ccc3c(c2)CCC3)n1
inactive: inhibition [2] 32% | inhibition [3] 5% | outcome [5] | outcome [6] | outcome [7] | outcome [8]
active: growth inhibition [1] 93% | growth inhibition [4] 100%

O=C(NCCN1CCCC1)N1CCCN(c2ncnc3cc(-c4ccc(F)cc4)sc23)CC1
active: growth inhibition [4] 81%
inactive: growth inhibition [1] 19% | inhibition [2] 5% | inhibition [3] 5% | outcome [5] | outcome [6] | outcome [7] | outcome [8]

O=C(/C=C/c1ccccc1O)N1CCC(CCN2CCC(c3c[nH]c4ccccc34)CC2)CC1
inactive: growth inhibition [1] 15% | inhibition [2] 46% | inhibition [3] -1% | outcome [5] | outcome [6] | outcome [7] | outcome [8]
active: growth inhibition [4] 100%

Cc1cccc(C(=O)Nc2ccnc(N(C)CCCN(C)Cc3cccc(C#N)c3)c2)c1
active: growth inhibition [4] 92%
inactive: growth inhibition [1] 12% | inhibition [2] 1% | inhibition [3] -2% | outcome [5] | outcome [6] | outcome [7] | outcome [8]

NC(=O)c1ccc(NCC(=O)Nc2cccc(-c3cccc(-c4nc5ccc(F)cc5[nH]4)c3)c2)cc1
active: growth inhibition [4] 97%
inactive: growth inhibition [1] 32% | inhibition [2] 15% | inhibition [3] -3% | outcome [5] | outcome [6] | outcome [7] | outcome [8]

O=C(/C=C/c1ccc(Cl)c(Cl)c1)NCCCCCCN1CCCN(C(=O)Nc2ccc(F)c(Cl)c2)CC1
active: growth inhibition [4] 98%
inactive: growth inhibition [1] 1% | inhibition [2] 30% | inhibition [3] 0% | outcome [5] | outcome [6] | outcome [7] | outcome [8]

O=C(/C=C/c1ccc(CNCCN2CCOCC2)cc1)NCCc1ccccc1
inactive: growth inhibition [1] 3% | inhibition [2] 9% | inhibition [3] -2% | outcome [5] | outcome [6] | outcome [7] | outcome [8]
active: growth inhibition [4] 94%

CN(C)C(=O)CN1CCN(c2ncnc(N3CCc4c([nH]c5ccccc45)[C@@H]3c3ccc4c(c3)CCO4)n2)CC1
active: growth inhibition [1] 98% | growth inhibition [4] 99%
inactive: inhibition [2] 12% | inhibition [3] -1% | outcome [5] | outcome [6] | outcome [7] | outcome [8]

Fc1cccc(COc2ccc(Nc3ncnc4cc(/C=C/[C@@H]5CCCN5)sc34)cc2Cl)c1
active: growth inhibition [1] 56% | growth inhibition [4] 100%
inactive: inhibition [2] 17% | inhibition [3] -7% | outcome [5] | outcome [6] | outcome [7] | outcome [8]

CC(=O)N1c2ccccc2C(C)=CC1(C)C
active: growth inhibition [4] 97%
inactive: growth inhibition [1] 11% | inhibition [2] 3% | inhibition [3] 1% | outcome [5] | outcome [6] | outcome [7] | outcome [8]

Cc1nc(N)nc(N)c1-c1ccc(Cl)cc1
inactive: growth inhibition [1] 0% | inhibition [2] 15% | inhibition [3] -4% | outcome [5] | outcome [6] | outcome [7] | outcome [8]
active: growth inhibition [4] 96%

COC(=O)c1ccc2nc(-c3ccc(/C=C/C(=O)NCc4ccc(Cl)c(Cl)c4)cc3)[nH]c2c1
active: growth inhibition [4] 81%
inactive: growth inhibition [1] 3% | inhibition [2] 13% | inhibition [3] -3% | outcome [5] | outcome [6] | outcome [7] | outcome [8]

FC(F)(F)c1ccc(Nc2nnnc3ccccc23)cc1
inactive: inhibition [2] 3% | inhibition [3] -6% | outcome [5] | outcome [6] | outcome [7] | outcome [8]
active: growth inhibition [1] 82% | growth inhibition [4] 90%
